Reference: PubChem BioAssay
Values without a mark were called inactive. Calls of active or inactive are those of the source.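 How the source made its calls: active means mean inhibition above 46.5%, the solvent-only control mean plus 3 SD; inactive means the rest.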

molecular target: Nuclear receptor coactivator 2 (Homo sapiens) (UniProt Q15596); assay: SRC2 coactivator transcriptional activity inhibitors, confirmation, cell-based, luminescence, HEK293, triplicate (AID 652008); conditions: HEK293 GAL4-SRC2 luciferase reporter, at 8.9 µM, active compounds read high;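 further: 0% = DMSO-treated cells and 100% = Gossypol at 36 µM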
Sequence (Q15596 whole entry, looked up, the tested form may be a part): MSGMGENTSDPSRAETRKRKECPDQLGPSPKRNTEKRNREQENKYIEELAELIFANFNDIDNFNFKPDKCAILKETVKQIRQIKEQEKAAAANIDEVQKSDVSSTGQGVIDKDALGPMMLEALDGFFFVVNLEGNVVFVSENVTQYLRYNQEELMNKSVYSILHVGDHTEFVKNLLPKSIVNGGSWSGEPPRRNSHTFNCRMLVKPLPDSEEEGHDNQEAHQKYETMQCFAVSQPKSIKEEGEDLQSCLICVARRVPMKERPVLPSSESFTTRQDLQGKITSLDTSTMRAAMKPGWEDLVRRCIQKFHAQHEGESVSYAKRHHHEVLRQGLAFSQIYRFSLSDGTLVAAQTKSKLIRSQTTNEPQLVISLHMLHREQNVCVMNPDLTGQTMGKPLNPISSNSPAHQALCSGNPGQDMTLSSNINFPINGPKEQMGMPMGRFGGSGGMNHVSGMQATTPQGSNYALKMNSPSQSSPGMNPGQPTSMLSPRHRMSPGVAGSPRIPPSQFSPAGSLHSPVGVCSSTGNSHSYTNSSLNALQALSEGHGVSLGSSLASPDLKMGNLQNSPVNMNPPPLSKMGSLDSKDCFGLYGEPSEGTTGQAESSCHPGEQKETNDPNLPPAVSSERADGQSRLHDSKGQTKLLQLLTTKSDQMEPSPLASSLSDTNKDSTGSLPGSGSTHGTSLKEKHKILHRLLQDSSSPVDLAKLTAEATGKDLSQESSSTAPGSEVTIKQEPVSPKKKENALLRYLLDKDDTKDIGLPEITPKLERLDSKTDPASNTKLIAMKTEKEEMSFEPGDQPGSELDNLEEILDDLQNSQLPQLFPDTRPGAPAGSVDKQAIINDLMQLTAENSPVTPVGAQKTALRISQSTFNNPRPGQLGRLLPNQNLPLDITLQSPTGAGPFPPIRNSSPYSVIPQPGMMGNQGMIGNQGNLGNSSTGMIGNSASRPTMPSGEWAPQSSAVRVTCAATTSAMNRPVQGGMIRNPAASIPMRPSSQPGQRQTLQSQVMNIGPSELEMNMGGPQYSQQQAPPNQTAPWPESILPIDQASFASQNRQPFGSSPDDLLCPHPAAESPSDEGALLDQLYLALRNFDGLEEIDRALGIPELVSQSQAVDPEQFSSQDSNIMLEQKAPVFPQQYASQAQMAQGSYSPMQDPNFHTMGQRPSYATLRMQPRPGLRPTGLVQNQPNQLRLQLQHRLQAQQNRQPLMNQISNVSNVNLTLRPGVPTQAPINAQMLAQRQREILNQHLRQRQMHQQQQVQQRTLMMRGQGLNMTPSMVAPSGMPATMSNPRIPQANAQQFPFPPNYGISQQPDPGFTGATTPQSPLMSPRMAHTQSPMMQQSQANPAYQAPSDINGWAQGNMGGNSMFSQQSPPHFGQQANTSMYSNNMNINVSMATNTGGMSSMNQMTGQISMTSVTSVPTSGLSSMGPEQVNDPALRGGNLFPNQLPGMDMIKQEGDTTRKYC

Compound	inhibition
O=S(=O)(Cc1ccccc1Cl)NCCc1ccc(F)cc1	-1.95%
Cc1ccc2nc(C)cc(Nc3ccc4c(c3)OCCO4)c2c1	0.71%
O=C(Nc1ccccc1)C1=C(c2ccccc2)S(=O)(=O)CCS1(=O)=O	90.1% (active)
Cc1ccc(S(=O)(=O)N2CCN(C(=O)c3cc4c(C)nn(-c5ccccc5C)c4s3)CC2)cc1	4.62%
Cc1cccc(C(=O)N2CCC(Cc3ccccc3)CC2)c1[N+](=O)[O-]	38.3%
COc1cc(C)c(Br)cc1S(=O)(=O)NCc1cccs1	-12.6%
Cc1cc(N)ccc1-n1nc2ccccc2n1	3.06%
O=C(CCCN1C(=O)/C(=C/c2ccccc2)SC1=S)NCCCn1ccnc1	26.1%
O=c1cc(-c2ccc(O)cc2)oc2ccc3ccccc3c12	50.8% (active)
COC(=O)C1Cc2ccccc2CN1C(=O)CCl (stereo not given)	33.2%
CCNC(=O)C1(C)CCCN(Cc2csc(-c3ccccc3)n2)C1 (stereo not given)	-4.83%
CCOC(=O)Cn1c(=O)c2c(nc(N3CCCCC3)n2Cc2ccccc2)n(C)c1=O	4.93%
Cc1ccc2c(c1)sc(=NC(=O)c1cccs1)n2C	-3.83%
O=C1CSC(c2ccc([N+](=O)[O-])cc2)N1c1ccc(O)cc1 (stereo not given)	-13.8%
N#Cc1c(NC(=O)CSc2ncn[nH]2)sc2c1CCCC2	88.2% (active)
CC(C)(C)C(=O)Nc1nnc(CSCc2ccccc2F)s1	9.89%
COc1ccc(C(=O)c2ccc(CC(=O)O)s2)cc1	43.1%
COc1cccc(/C=C2/SC(=S)N(CCCC(=O)Nc3ccc(O)cc3)C2=O)c1	23.7%
CCC(=O)Nc1ccc(NC(=O)c2oc3ccccc3c2C)cc1	38.1%
Cc1ccc(NC(=O)CSc2ncnc3ccccc23)cc1S(=O)(=O)N1CCCCCC1	20.7%

Compound	inhibition
COc1cc(OC)c(CN2CCc3c([nH]c4ccccc34)C2)cc1Br	-4.79%
CCC(C)C(NC(=O)OCc1ccccc1)C(=O)OCN1C(=O)c2ccccc2C1=O (stereo not given)	-8.71%
N#Cc1c(N)nc2c(c1N)CC(C(F)(F)F)O2 (stereo not given)	12%
CCOc1ccc(-c2cc(CCCC(=O)NCc3ccco3)no2)cc1	37.5%
COc1ccc(-c2cc(C(=O)O)c(C)o2)cc1OC	-11.1%
CN1C(=O)C(c2cn(C)c3ccccc23)(c2cn(C)c3ccccc23)c2cc(F)ccc21	-37.4%
COc1ccc2cc3cc(C(=O)Nc4ccc5c(c4)OCO5)oc3nc2c1	-32%
Cc1c(CCC(=O)N[C@@H](CCCNC(N)=O)C(=O)O)c(=O)oc2cc3oc4c(c3cc12)CCCC4	57.7% (active)
CCN(CC)S(=O)(=O)c1ccc(C)c(NC(=S)NC2CCCCC2)c1	-9.1%
O=C(O)c1cccc(CSc2nnc(COc3ccccc3)o2)c1	34.5%
COc1ccc(-c2nnc(SCc3cccc(F)c3)n2-c2ccccc2)cc1	-7.06%
Cc1ccc(-c2noc(CCC(=O)NCCN3CCN(Cc4ccccc4)CC3)n2)cc1	41.6%
CCCCC(=O)Nc1ccc(C)c(S(=O)(=O)N2CCCCCC2)c1	18.4%
CCC(C)c1ccc(C(C)NC(=S)NC2CCCCC2)cc1 (stereo not given)	22.8%
CCc1ccc(C(=O)Nc2nc3ccccc3[nH]2)cc1	45.8%
COc1ccc(C(=O)C(CN2CCOCC2)c2ccccc2)cc1F (stereo not given)	13.4%
COC(=O)c1ccc(NC(=O)c2nc(S(=O)(=O)Cc3cccc(C)c3)ncc2Cl)cc1	53.4% (active)
O=C(COC(=O)CCCOc1ccc(Cl)cc1Cl)NCc1ccccc1	15.4%
O=S(=O)(c1ccccc1)N1CCC(O)(CSc2ccc(F)cc2)CC1	13.4%
CC(Oc1ccc(Cl)cc1Cl)C(=O)NCCCn1ccnc1 (stereo not given)	-15.5%
